A549 viability = kills or reduces viability of A549 cells in Nrf2 counter-screen | A549 ARE-Fluc cells, CellTiter-Fluor viability, 18-24 h | Potency, µM (top dose mostly 46 µM), without a hit: top-dose activity change, negative = cytotoxicity, hits mostly inhibitors | 0.16% of 390,000 active | AID 504648; also: % is scaled to controls: 0 for no effect and ±100 for the full control effect
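A549 ARE-Fluc cells in 5% FBS OPTI-MEM, 5000 cells/well, rested 2 h then exposed to compounds in concentration-response for 18-24 h at 37 °C. Viability by CellTiter-Fluor fluorescence (Ex 405/Em 525) after 30 min; luciferase luminescence (BugLite, 15 min, RT) read afterwards.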
ELG1 repair inh = blocks ELG1-dependent DNA repair in HEK293T cells | HEK293T ELG1-luciferase reporter, luminescence, 16 h; DNA damage induced by 5-fluorouridine | 2.3% of 330,000 active | Potency, µM (series often up to 46.1 µM), for the others: at the highest dose activity change, negative = inhibition, actives largely listed as inhibitors | AID 504467; also: % is scaled to controls: 0 for no effect and ±100 for the full control effect; nearly all actives have a fitted effect of over 55% in size
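Overnight (16 hr) co-exposure of 2,000 cells/well to 5-fluorouridine and compound at 37 °C preceded detection. Luciferase was quantified via ONE-Glo luminescence; loss of signal denotes inhibition.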
Nrf2 activator = activates Nrf2 signaling | 0.31% of 410,000 active | Potency, µM (top dose mostly 46.1 µM), without a hit: at the highest dose activation, actives largely listed as activators | AREc32 ARE-luciferase reporter (MCF7-derived line), luminescence, 24 h | AID 624171; also: % of control where 0% means no effect; nearly all actives have a fitted effect of over 65% in size
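Cells of the AREc32 ARE-luciferase line are plated in OPTI-MEM containing 5% FBS and left overnight at 37 deg C. Compounds are pinned in, incubation continues 24 hr, and firefly luciferase signal is then measured.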
mIDH1 inhibitor = inhibitors of human mutant IDH1 R132H; IDH1-R132H enzyme, NADPH consumption, diaphorase/resazurin fluorescence; 0.093% of 390,000 active; Potency, µM (top dose mostly 76.6 µM), inactives show top-dose activity change, negative = inhibition, actives largely listed as inhibitors; O75874; also: % is scaled to controls: 0 for no effect and ±100 for the full control effect; nearly all actives have a fitted effect of over 65% in size
Target sequence (O75874 whole entry R132H, stated change not applied): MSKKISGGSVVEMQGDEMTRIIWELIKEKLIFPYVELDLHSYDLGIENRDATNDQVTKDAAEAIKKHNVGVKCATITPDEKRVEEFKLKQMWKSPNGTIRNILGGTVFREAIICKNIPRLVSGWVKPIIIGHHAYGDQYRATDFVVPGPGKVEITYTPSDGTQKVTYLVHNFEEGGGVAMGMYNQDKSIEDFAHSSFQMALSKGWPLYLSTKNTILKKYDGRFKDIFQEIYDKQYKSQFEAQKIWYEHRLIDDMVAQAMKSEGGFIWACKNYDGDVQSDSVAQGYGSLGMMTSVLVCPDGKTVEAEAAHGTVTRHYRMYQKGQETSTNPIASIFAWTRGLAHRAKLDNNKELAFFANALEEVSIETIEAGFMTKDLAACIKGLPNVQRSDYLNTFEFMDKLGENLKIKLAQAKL
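IDH1-R132H (0.5 ug/mL) preincubated 30 min with compound, then NADPH (0.016 mM) and alpha-KG (2 mM) added; 80 min at RT, pH 7.5. Remaining NADPH coupled via diaphorase/resazurin to fluorescence (540/590 nm); concentration-response curves normalized to no-enzyme control.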
Nrf2 block = inhibitors of Nrf2 signaling. A549 ARE-Fluc reporter, luciferase luminescence, 18-24 h. Potency, µM (titrated, usually from 46 µM), for the others: at the highest dose activity change, negative = inhibition, hits mostly inhibitors. 2.1% of 360,000 active. AID 504444; also: % is scaled to controls: 0 for no effect and ±100 for the full control effect; nearly all actives have a fitted effect of over 60% in size
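Two sequential reads on A549 ARE_Fluc cells exposed to compound for 18-24 h: a CellTiter-Fluor fluorescence read for viability, then a luciferase luminescence read for Nrf2/ARE activity.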
* hit, by the source's call; [ ] = another dose, or the depositor's remark. Hits are enriched below; roughly 3.8% of the tested compounds scored in any of these assays. Calls follow the shape of the dose curve; as a rule, active = well fitted curve in the direction sought with a large enough effect; inconclusive = small, poorly fitted or top-dose-only effect, or another doubt; inactive = no such curve, though single readings can be large; an effect the other way counts as inactive or inconclusive. Potency is read from the fitted curve at half-maximal effect.

Cc1ccccc1C(=O)NNC(=S)NC(=O)c1ccc(Cl)cc1Cl was read as A549 viability inconclusive, ELG1 repair inh 1%, Nrf2 activator 2%, mIDH1 inhibitor 4% and Nrf2 block 23µM*.
Screening COc1ccc(C(=O)c2cn(Cc3ccc(F)cc3)c3c(F)cc(F)cc3c2=O)cc1 returned A549 viability inconclusive, Nrf2 activator -1%, mIDH1 inhibitor 0% and Nrf2 block inconclusive.
CCOC(=O)N=Nc1c2ccccc2c2nc3no[nH]c3nc12 was read as A549 viability 0.92µM*, ELG1 repair inh 1.5µM*, Nrf2 activator -3%, mIDH1 inhibitor 3% and Nrf2 block 0.65µM*.
`COc1cccc(CNC(=O)CN2C(=O)N(c3cc(C)ccc3C)S(=O)(=O)c3ccccc32)c1OC` gave A549 viability inconclusive, Nrf2 activator 0% and mIDH1 inhibitor 0%.
`Cc1ccc(-c2csc3ncnc(Sc4nnc(CN5CCCCCC5=O)o4)c23)cc1` gave A549 viability inconclusive, ELG1 repair inh inconclusive, Nrf2 activator inconclusive, mIDH1 inhibitor -2% and Nrf2 block 15µM*.
Screening COc1ccccc1NS(=O)(=O)c1ccc(Cl)c(NC(=O)c2sc3cc(Cl)ccc3c2Cl)c1 returned A549 viability 7%, ELG1 repair inh -8%, Nrf2 activator 0%, mIDH1 inhibitor 4% and Nrf2 block 4%.
Cn1c(N)c(C(=O)COc2ccc(Cl)cc2Cl)c(=O)n(C)c1=O was read as A549 viability 7%, ELG1 repair inh inconclusive, Nrf2 activator -1%, mIDH1 inhibitor -3% and Nrf2 block -24%.
Screening Cc1ccc(OCC(=O)OCc2cc(=O)n3ccsc3n2)cc1C returned A549 viability -8%, Nrf2 activator -1%, mIDH1 inhibitor 0% and Nrf2 block inconclusive.
`COc1cccc(/C=N/Nc2ncnc3scc(-c4ccccc4)c23)c1O` gave A549 viability -22%, ELG1 repair inh 7.3µM*, Nrf2 activator 4%, mIDH1 inhibitor 7% and Nrf2 block inconclusive.
Nc1nc(OCC2CCCCC2)c2[nH]cnc2n1 was read as A549 viability inconclusive, ELG1 repair inh inconclusive, Nrf2 activator 1%, mIDH1 inhibitor -13% and Nrf2 block 18µM*.
Screening COc1ccc(-c2cc(C(=O)O)c3c(C)nn(-c4ccccn4)c3n2)cc1 returned A549 viability -4%, ELG1 repair inh -1%, Nrf2 activator -1% and mIDH1 inhibitor 1%.
For Cc1ccc(-c2[nH]ncc2/C=C(\C#N)C(=O)NC2CCCCC2)cc1 the results were A549 viability -21%, ELG1 repair inh 9.2µM*, Nrf2 activator 0%, mIDH1 inhibitor -2% and Nrf2 block inconclusive.
Screening O=C(Cc1cccc2ccccc12)N/N=C/c1ccc(Sc2cccc3cccnc23)o1 returned ELG1 repair inh 16µM*.
`Cc1sc2ncn(CC(=O)N3CCN(c4ccc(F)cc4)CC3)c(=O)c2c1S(=O)(=O)N1CCC(C)CC1` gave A549 viability -10%, Nrf2 activator -1%, mIDH1 inhibitor -18% and Nrf2 block -2%[9.27 µM].
C=CCCC(=O)Nc1nc(C)c(-c2csc(Nc3cc(OC)ccc3OC)n2)s1 was read as A549 viability -15%, ELG1 repair inh 7.3µM*, Nrf2 activator -2%, mIDH1 inhibitor -5% and Nrf2 block -18%.
Screening CC(=O)Nc1ccc(-c2csc(NNC(=O)c3ccccc3)n2)cc1 returned A549 viability inconclusive, ELG1 repair inh 13%, Nrf2 activator 19%, mIDH1 inhibitor 16% and Nrf2 block 13µM*.
For COc1cc(/C=N\NC(=O)c2cccnc2)ccc1OC(=O)c1ccccc1Cl the results were A549 viability -5%, ELG1 repair inh -4%, Nrf2 activator 3%, mIDH1 inhibitor 9% and Nrf2 block 15µM*.
Screening C=CCN1C(=O)/C(=C\C=C2\N(C)c3ccccc3C2(C)C)SC1=S returned A549 viability inconclusive, ELG1 repair inh -4%, Nrf2 activator 0%, mIDH1 inhibitor -1% and Nrf2 block -12%.
`CC1=C(C(=O)N2CCOCC2)CC(CC(=O)NCc2cccc3ccccc23)C(=O)N1Cc1ccccc1` (stereo not drawn) gave Nrf2 activator 0% and mIDH1 inhibitor -6%.
`O=C(NCC(c1ccco1)N1CCN(c2ccccc2F)CC1)c1ccc2c(c1)OCO2` (stereo not drawn) gave A549 viability inconclusive, ELG1 repair inh 13µM*, Nrf2 activator -1%, mIDH1 inhibitor 2% and Nrf2 block -17%.
For Cc1cccc(C(=O)N2CCC(N3CCN(Cc4ccc(F)cc4)C(=O)C3=O)CC2)c1 the results were A549 viability 21%, Nrf2 activator -1%, mIDH1 inhibitor -9% and Nrf2 block 0%.
`CN(C(=O)c1ccc(NC(=O)Cc2cccc(NC(=O)C3CCCN(C(=O)CCc4ccccc4)C3)c2)cc1)C1CCCC1` (stereo not drawn) gave A549 viability -15%, ELG1 repair inh inconclusive, Nrf2 activator 4%, mIDH1 inhibitor -9% and Nrf2 block 15µM*.
Cc1cc2c(s1)c1cnn(Cc3c(F)cc(F)cc3F)c(=O)c1n2C was read as A549 viability -3% and Nrf2 block 6%.
Screening NC(=NCCc1c[nH]c2ccccc12)NS(=O)(=O)c1ccc2ccccc2c1 returned A549 viability inconclusive, ELG1 repair inh 1%, Nrf2 activator 5%, mIDH1 inhibitor 12% and Nrf2 block 16µM*.
`Cc1ccc(NC(=O)c2cc(-c3cccs3)on2)cc1C` gave A549 viability 7%, ELG1 repair inh inconclusive, Nrf2 activator 5%, mIDH1 inhibitor 4% and Nrf2 block -4%.
`CC1CCN(C(=O)C2CCN(C(=O)c3cc4sccc4n3Cc3ccc(F)cc3)CC2)CC1` gave A549 viability 2%[1.84 µM], ELG1 repair inh 16µM*, Nrf2 activator 4%, mIDH1 inhibitor 2% and Nrf2 block -51%.
For COc1ccccc1NC(=O)C1=C(C)Nc2nc(-c3ccco3)nn2C1c1cccc(C)c1 (stereo not drawn) the results were A549 viability -12%, Nrf2 activator 3%, mIDH1 inhibitor 0% and Nrf2 block -26%.
C=C1C(=O)C2=CC1CCC(=O)C1(C)CCC(OC(C)=O)C(C)(C)C1CC2O (stereo not drawn) was read as A549 viability inconclusive, Nrf2 activator inconclusive, mIDH1 inhibitor 0% and Nrf2 block 15µM*.
COc1ccc(N2CCN(c3ncnc4scc(-c5ccccc5)c34)CC2)cc1 was read as A549 viability -9%, ELG1 repair inh 16µM*, Nrf2 activator 3%, mIDH1 inhibitor 1% and Nrf2 block inconclusive.
